Assay results from PubChem BioAssay (NCI).
This is part of a sample that, as a whole, favours compounds with a hit. Of some 83,000 tested, about 20% had one in any assay.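 Note: values are percent growth. 100 is the growth of untreated cells, values between 100 and 0 indicate rising inhibition; between -100 and 0 indicates cell death.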 Activity calls are given as the source filed them. How the source made its calls: active means growth percent below 10; inactive means the rest.

Experiments:
Assay in all cases: NCI-60 one-dose screen, 48 h (100 = growth as untreated, 0 = no growth, -100 = all killed)
Details in all cases: 10 µM unless noted
NCI-H23 lung = test system: NCI-H23 lung
NCI-H226 lung = test system: NCI-H226 lung
NCI-H322M lung = test system: NCI-H322M lung
HOP-62 NSCLC = test system: HOP-62 NSCLC
NCI-H460 lung = test system: NCI-H460 lung
HOP-92 NSCLC = test system: HOP-92 NSCLC
NCI-H522 lung = test system: NCI-H522 lung
A549/ATCC NSCLC = test system: A549/ATCC NSCLC
786-0 renal = test system: 786-0 renal
COLO 205 colon = test system: COLO 205 colon

Measured: growth

CCCCCCCCCC(=O)Oc1ccc(/C(=C(/C)Cc2cccc(OC)c2)c2ccc(OCCN(C)C)cc2)cc1
inactive: NCI-H23 lung 99.3% | NCI-H226 lung 114% | NCI-H322M lung 107% | HOP-62 NSCLC 111% | NCI-H460 lung 112% | HOP-92 NSCLC 113% | NCI-H522 lung 97% | A549/ATCC NSCLC 108% | 786-0 renal 103% | COLO 205 colon 118%

CC(=O)OC1Oc2cc(C)c(C)cc2-c2oc(=O)c(-c3cc4ccc(N(C)C)cc4oc3=O)cc21 (stereo not given)
inactive: NCI-H23 lung 46.9% | NCI-H226 lung 59.2% | NCI-H322M lung 78.9% | HOP-62 NSCLC 82% | NCI-H460 lung 65.4% | HOP-92 NSCLC 77.8% | NCI-H522 lung 60.5% | A549/ATCC NSCLC 70.5% | 786-0 renal 74.1% | COLO 205 colon 96.4%

C=C1C(=O)O[C@H]2[C@H]1CC/C(Cn1cc(Cc3c[nH]c4ccccc34)nn1)=C\CC[C@@]1(C)O[C@@H]21
inactive: NCI-H23 lung 37.1% | NCI-H226 lung 79.7% | NCI-H322M lung 85.1% | HOP-62 NSCLC 76.7% | NCI-H460 lung 79.7% | A549/ATCC NSCLC 57.9%
active: HOP-92 NSCLC -8.55% | NCI-H522 lung -79.2% | 786-0 renal -9.3% | COLO 205 colon -68.1%

CC1(C)OCC2OC3(C(=O)O)OC(C)(C)OC3C2O1 (stereo not given)
inactive: NCI-H23 lung 102% | NCI-H226 lung 106% | NCI-H322M lung 93% | HOP-62 NSCLC 101% | NCI-H460 lung 110% | HOP-92 NSCLC 116% | NCI-H522 lung 84.6% | A549/ATCC NSCLC 98.1% | 786-0 renal 103% | COLO 205 colon 106%

CN1Cc2c(cc(CN3CCCCC3)n2C)C(c2ccc(Br)cc2)C1 (stereo not given)
inactive: NCI-H23 lung 84.6% | NCI-H226 lung 90.7% | NCI-H322M lung 91.5% | HOP-62 NSCLC 91.1% | NCI-H460 lung 96.9% | HOP-92 NSCLC 53.9% | NCI-H522 lung 90.5% | A549/ATCC NSCLC 93.8% | 786-0 renal 66.5% | COLO 205 colon 83.1%

COc1cccc(-c2nc3sccn3c2-c2ccnc(NCCCNS(=O)(=O)c3ccccc3)c2)c1
inactive: NCI-H23 lung 29.1% | NCI-H226 lung 32.6% | NCI-H322M lung 69.4% | HOP-62 NSCLC 62.2% | NCI-H460 lung 38.3% | HOP-92 NSCLC 42% | NCI-H522 lung 27.9% | A549/ATCC NSCLC 29% | 786-0 renal 59.5% | COLO 205 colon 37.7%

Cc1cc2cc3cc(C)c(N(C)C)cc3nc2cc1N(C)C
inactive: NCI-H23 lung 23.9% | NCI-H226 lung 54.8% | NCI-H322M lung 22.3% | HOP-62 NSCLC 23.1% | 786-0 renal 28%
active: NCI-H460 lung 8.26% | HOP-92 NSCLC -37% | NCI-H522 lung -11.7% | A549/ATCC NSCLC 7.53% | COLO 205 colon -23.8%

Cc1ccc2c(NCCCN(C)C)c3c(C)nn(C)c3nc2c1
active: NCI-H460 lung 8.82%
inactive: NCI-H23 lung 51.6% | NCI-H226 lung 41.7% | NCI-H322M lung 34.5% | HOP-62 NSCLC 41.1% | HOP-92 NSCLC 30% | NCI-H522 lung 28.3% | A549/ATCC NSCLC 13.7% | 786-0 renal 37.1% | COLO 205 colon 13.4%

COc1ccc2nc(NC(=O)c3cccnc3Nc3cc(OC)c(OC)c(OC)c3)sc2c1
inactive: NCI-H23 lung 22.6% | NCI-H226 lung 10.9% | HOP-62 NSCLC 16.7% | NCI-H522 lung 13.3% | COLO 205 colon 123%
active: NCI-H322M lung -54.3% | NCI-H460 lung 0.16% | HOP-92 NSCLC -64.6% | A549/ATCC NSCLC -32.2% | 786-0 renal -66.9%

COc1cc(/C=N/N(C)C)ccc1O
inactive: NCI-H23 lung 105% | NCI-H226 lung 91.5% | NCI-H322M lung 99.1% | HOP-62 NSCLC 91.4% | NCI-H460 lung 105% | NCI-H522 lung 87.7% | A549/ATCC NSCLC 84.1% | 786-0 renal 109% | COLO 205 colon 108%
active: HOP-92 NSCLC -18.7%

COc1ccc(C2c3ccc4ccccc4c3Oc3ncnc(N)c32)cc1 (stereo not given)
inactive: NCI-H23 lung 83% | NCI-H226 lung 63.9% | NCI-H322M lung 88% | HOP-62 NSCLC 45.1% | NCI-H460 lung 92.4% | HOP-92 NSCLC 70.4% | NCI-H522 lung 46.2% | A549/ATCC NSCLC 97.3% | 786-0 renal 97.1% | COLO 205 colon 94.5%

Oc1cc(O)c2c(=S)cc(-c3ccc(Cl)cc3)oc2c1
active: NCI-H23 lung 4.05% | HOP-92 NSCLC -21.9% | NCI-H522 lung -1.71%
inactive: NCI-H226 lung 73.6% | NCI-H322M lung 60.4% | HOP-62 NSCLC 46.4% | NCI-H460 lung 21% | A549/ATCC NSCLC 53.6% | 786-0 renal 74.6% | COLO 205 colon 85.8%

Clc1nc(Cl)c2c3c(sc2n1)CCCC3
active: NCI-H226 lung 3.63% | NCI-H522 lung 7.65% | COLO 205 colon 5.1%
inactive: NCI-H23 lung 32.5% | NCI-H322M lung 90.2% | HOP-62 NSCLC 91.4% | NCI-H460 lung 109% | HOP-92 NSCLC 103% | A549/ATCC NSCLC 120% | 786-0 renal 96.1%

C=C1CC[C@@H]2[C@](C)(COC(C)=O)[C@H](OC(C)=O)CC[C@@]2(C)[C@@H]1CC(Nc1ccc(S(=O)(=O)Nc2nc(C)cc(C)n2)cc1)C1=CCOC1=O (stereo not given in full)
inactive: NCI-H23 lung 84.3% | NCI-H226 lung 86.7% | NCI-H322M lung 97.2% | HOP-62 NSCLC 103% | NCI-H460 lung 90.3% | HOP-92 NSCLC 90.1% | NCI-H522 lung 22% | A549/ATCC NSCLC 65.3% | 786-0 renal 103% | COLO 205 colon 77%

COc1cccc(-n2cc(-c3nc(Nc4cc(C)[nH]n4)c4ccccc4n3)nn2)c1
inactive: NCI-H23 lung 61.1% | NCI-H226 lung 49.9% | NCI-H322M lung 52.2% | HOP-62 NSCLC 50.2% | NCI-H460 lung 44.9% | HOP-92 NSCLC 35.8% | A549/ATCC NSCLC 35.9% | 786-0 renal 51.4% | COLO 205 colon 85.8%
active: NCI-H522 lung 9.97%

CC(=O)/C(=C/c1cccc(Cl)c1)C(=O)c1ccccc1
inactive: NCI-H23 lung 90.2% | NCI-H226 lung 84.1% | NCI-H322M lung 100% | HOP-62 NSCLC 95.7% | NCI-H460 lung 102% | HOP-92 NSCLC 88.7% | NCI-H522 lung 56.6% | A549/ATCC NSCLC 82.6% | 786-0 renal 93.2% | COLO 205 colon 107%

Cn1cc(-c2csc(-c3cn(C)c4ncccc34)n2)c2ccccc21
inactive: NCI-H23 lung 41.8% | NCI-H226 lung 74.8% | NCI-H322M lung 45.1% | HOP-62 NSCLC 33.8% | NCI-H460 lung 11.7% | HOP-92 NSCLC 66.1% | A549/ATCC NSCLC 23.8% | 786-0 renal 60%
active: NCI-H522 lung -18.8% | COLO 205 colon -7.52%

CC/C=C\C[C@H](F)C/C=C1/C(=O)C=C[C@@H]1C/C=C\CCCC(=O)OC
active: NCI-H23 lung -12.6% | HOP-62 NSCLC -25.8% | NCI-H460 lung 1.34% | NCI-H522 lung -26.8% | 786-0 renal 5.15% | COLO 205 colon -28.1%
inactive: NCI-H226 lung 25.4% | NCI-H322M lung 45.5% | HOP-92 NSCLC 68.9% | A549/ATCC NSCLC 24.3%

O=C1c2cccnc2C(=O)c2c1c(C(=O)OCCN1CCCCC1)c1ccccn21
inactive: HOP-92 NSCLC 12.5%
active: NCI-H23 lung -53.2% | NCI-H226 lung -15.3% | NCI-H322M lung -81.7% | HOP-62 NSCLC -34.5% | NCI-H460 lung -16.7% | NCI-H522 lung -64.5% | A549/ATCC NSCLC -46.6% | 786-0 renal -45.9% | COLO 205 colon -70.3%

CC1=CC(=O)CC(C)(C)[C@@]1(O)/C=C/[C@@H](C)O
inactive: NCI-H23 lung 89.7% | NCI-H226 lung 80.8% | NCI-H322M lung 103% | HOP-62 NSCLC 107% | NCI-H460 lung 112% | HOP-92 NSCLC 97% | NCI-H522 lung 92.7% | A549/ATCC NSCLC 87.7% | 786-0 renal 102% | COLO 205 colon 110%

Cn1cc(-c2nc(-c3c[nH]c4ccccc34)cs2)c2cccnc21
inactive: NCI-H23 lung 49.6% | NCI-H226 lung 65.9% | NCI-H322M lung 58.9% | HOP-62 NSCLC 33.3% | NCI-H460 lung 16.8% | HOP-92 NSCLC 30.4% | A549/ATCC NSCLC 34.2% | 786-0 renal 64.9%
active: NCI-H522 lung -3.47% | COLO 205 colon -2.81%

COc1ccc(/C(=C/c2ccc3ccccc3c2)c2nn[nH]n2)cc1OC
active: HOP-92 NSCLC 5.89% | NCI-H522 lung -2.85% | COLO 205 colon -2.4%
inactive: NCI-H23 lung 31.5% | NCI-H226 lung 81.1% | NCI-H322M lung 40.1% | HOP-62 NSCLC 27.8% | NCI-H460 lung 14.1% | A549/ATCC NSCLC 25.4% | 786-0 renal 40.4%

CCOC(=O)C12CCCC1=CC(=O)CC2 (stereo not given)
inactive: NCI-H23 lung 107% | NCI-H226 lung 107% | NCI-H322M lung 104% | HOP-62 NSCLC 101% | NCI-H460 lung 107% | HOP-92 NSCLC 107% | NCI-H522 lung 105% | A549/ATCC NSCLC 91.6% | 786-0 renal 104% | COLO 205 colon 108%

CN1CCOCCOCCOc2ccccc2NC(=O)c2nc(cnc2N)-c2ccc(cc2)S1(=O)=O
inactive: NCI-H23 lung 34.5% | NCI-H226 lung 101% | NCI-H322M lung 36.8% | HOP-62 NSCLC 92.4% | NCI-H460 lung 34.3% | HOP-92 NSCLC 95.5% | NCI-H522 lung 43.9% | A549/ATCC NSCLC 49.8% | 786-0 renal 18% | COLO 205 colon 27.9%

CC(=O)OCC1OC(OC2=C(CC=C(Cl)Cl)C(=O)c3ccccc3C2=O)C(OC(C)=O)C(OC(C)=O)C1OC(C)=O (stereo not given)
active: HOP-92 NSCLC -9.2% | NCI-H522 lung 3.88%
inactive: NCI-H23 lung 105% | NCI-H226 lung 85% | NCI-H322M lung 102% | HOP-62 NSCLC 92.7% | NCI-H460 lung 95.1% | A549/ATCC NSCLC 102% | 786-0 renal 102% | COLO 205 colon 97.6%

O=S(=O)(NCCCNc1cc(-c2cn(-c3ccccc3)nc2-c2ccccc2)ccn1)c1ccc(C(F)(F)F)cc1
inactive: NCI-H23 lung 58.7% | NCI-H226 lung 54.3% | NCI-H322M lung 66.8% | HOP-62 NSCLC 82% | NCI-H460 lung 50.7% | HOP-92 NSCLC 32.2% | NCI-H522 lung 72.1% | A549/ATCC NSCLC 40.9% | 786-0 renal 29% | COLO 205 colon 33.1%

CCCCCCCCCCNC(=O)CCl
inactive: NCI-H23 lung 47.5% | NCI-H226 lung 85.7% | NCI-H322M lung 92.8% | HOP-62 NSCLC 81.3% | NCI-H460 lung 92.9% | HOP-92 NSCLC 36.2% | NCI-H522 lung 50.4% | A549/ATCC NSCLC 93.6% | 786-0 renal 82.3% | COLO 205 colon 116%
